Laboratory results taken from PubChem BioAssay (EPA / NIEHS).
Records with an inconclusive call do not appear. Calls of active or inactive are those of the source. Rule for the calls, unless noted: active = hit-call score of the fitted dose curve at least 0.9, where 1 is the maximum; inconclusive = response in the unintended direction; inactive = score below 0.9.

What was measured:
[1] = ATG_TGFb_CIS: Attagene CIS-FACTORIAL HepG2 Assay for human Transforming Growth Factor (TGF) (AID 2282967; active = hit-call score of the fitted dose curve at least 0.9, where 1 is the maximum; inactive = score below 0.9); settings: HepG2 Attagene CIS TGFb reporter, mRNA transcription; actives raise or lower the signal
Summary of the method: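 HepG2 cells transiently transfected with cis-promoter-driven multiple reporter units measure endogenous TF activity; reporter mRNA quantified at 24 h by RT-PCR, FAM labeling, HpaI digestion and capillary electrophoresis. Bidirectional fit vs DMSO.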

[2] = target: X-box-binding protein 1 (Homo sapiens) (UniProt P17861); test: ATG_Xbp1_CIS: Attagene CIS-FACTORIAL HepG2 Assay for human X-box Binding Protein 1 (XBP1) (AID 2282972; active = hit-call score of the fitted dose curve at least 0.9, where 1 is the maximum; inactive = score below 0.9); settings: HepG2 XBP1 cis-element reporter, Attagene multiplex; actives raise or lower the signal
Sequence of X-box-binding protein 1 (Homo sapiens) (P17861 whole entry, looked up): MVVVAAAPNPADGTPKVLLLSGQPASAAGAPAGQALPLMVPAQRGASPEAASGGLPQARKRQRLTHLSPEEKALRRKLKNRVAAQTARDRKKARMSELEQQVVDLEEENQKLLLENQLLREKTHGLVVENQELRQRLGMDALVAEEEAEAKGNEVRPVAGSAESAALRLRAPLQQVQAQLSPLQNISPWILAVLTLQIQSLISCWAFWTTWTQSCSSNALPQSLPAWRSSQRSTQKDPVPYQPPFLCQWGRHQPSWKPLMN
Summary of the method: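 Reporter transcripts were quantified by RT-PCR with fluorescent primer extension and capillary electrophoresis after 24 h chemical exposure. Cells: transiently transfected HepG2 carrying cis-regulated reporter constructs; data fitted bidirectionally relative to DMSO.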

[3] = target: Oxysterols receptor LXR-beta (Homo sapiens) (UniProt P55055); test: ATG_LXRb_TRANS: Attagene TRANS-FACTORIAL HepG2 Assay for human Liver X Receptor beta (LXRb) (AID 2282981); settings: HepG2 Attagene TRANS GAL4-LXRb reporter, mRNA
Sequence of Oxysterols receptor LXR-beta (Homo sapiens) (P55055 whole entry, looked up, the tested form may be a part): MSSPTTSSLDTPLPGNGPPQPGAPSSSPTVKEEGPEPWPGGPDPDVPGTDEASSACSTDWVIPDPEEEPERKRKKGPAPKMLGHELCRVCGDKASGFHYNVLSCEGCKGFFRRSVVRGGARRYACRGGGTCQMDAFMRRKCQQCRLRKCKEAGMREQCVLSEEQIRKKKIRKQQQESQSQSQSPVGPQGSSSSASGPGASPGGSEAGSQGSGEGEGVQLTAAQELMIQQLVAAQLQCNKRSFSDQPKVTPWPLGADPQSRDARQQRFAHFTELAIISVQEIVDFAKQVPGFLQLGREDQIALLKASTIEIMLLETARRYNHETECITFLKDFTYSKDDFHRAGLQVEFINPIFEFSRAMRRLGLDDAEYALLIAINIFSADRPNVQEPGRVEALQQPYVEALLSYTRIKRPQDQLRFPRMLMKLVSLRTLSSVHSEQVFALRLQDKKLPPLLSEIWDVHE
Summary of the method: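 Multiplexed reporter assay, HepG2, 24 h dosing. Fluorescence of labelled RT-PCR products after capillary electrophoresis gives transcript level; positive fitting direction relative to DMSO.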

[4] = ATG_M_06_TRANS: Attagene TRANS-FACTORIAL HepG2 Assay for M06 Transcription Factor (Internal Marker) (AID 2282983); settings: HepG2 Attagene TRANS M06 internal marker reporter
Summary of the method: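 Read-out: fluorescent reporter cDNA fragments resolved by capillary electrophoresis after RT-PCR and HpaI cut. Source cells were HepG2 carrying transfected multi-reporter GAL4 constructs, dosed 24 h. Increase over DMSO control analysed.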

[5] = target: Nuclear receptor subfamily 4 group A member 2 (Homo sapiens) (UniProt P43354); test: ATG_NURR1_TRANS: Attagene TRANS-FACTORIAL HepG2 Assay for human Nuclear Receptor Related Protein 1 (NURR1) (AID 2282985); settings: HepG2 Attagene TRANS reporter, mRNA readout
Sequence of Nuclear receptor subfamily 4 group A member 2 (Homo sapiens) (P43354 whole entry, looked up): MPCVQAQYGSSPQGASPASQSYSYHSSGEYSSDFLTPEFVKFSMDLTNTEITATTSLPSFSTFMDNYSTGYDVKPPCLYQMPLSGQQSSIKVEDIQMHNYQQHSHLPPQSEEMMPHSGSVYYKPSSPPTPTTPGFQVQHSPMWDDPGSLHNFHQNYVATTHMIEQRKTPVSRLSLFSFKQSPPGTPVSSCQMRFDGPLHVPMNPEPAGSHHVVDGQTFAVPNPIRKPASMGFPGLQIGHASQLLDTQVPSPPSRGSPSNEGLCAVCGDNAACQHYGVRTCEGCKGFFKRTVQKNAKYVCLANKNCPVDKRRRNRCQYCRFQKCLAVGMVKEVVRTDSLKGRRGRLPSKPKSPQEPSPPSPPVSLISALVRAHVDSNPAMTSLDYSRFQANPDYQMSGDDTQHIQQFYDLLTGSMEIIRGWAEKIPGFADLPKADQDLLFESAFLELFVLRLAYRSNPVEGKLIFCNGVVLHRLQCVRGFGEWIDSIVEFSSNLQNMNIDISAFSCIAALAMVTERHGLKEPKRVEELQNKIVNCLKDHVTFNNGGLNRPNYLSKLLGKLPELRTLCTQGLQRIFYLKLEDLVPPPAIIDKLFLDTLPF
Summary of the method: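 Endpoint: reporter mRNA increase relative to DMSO. HepG2 cells transfected with reporter units, treated 24 h; RNA processed by RT-PCR, labelling, HpaI digestion and capillary electrophoresis.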

[6] = target: Transcriptional activator Myb (Homo sapiens) (UniProt P10242); test: ATG_Myb_CIS: Attagene CIS-FACTORIAL HepG2 Assay for human Myeloblastosis (Myb) Proto-Oncogene Transcription Factor (AID 2282986; active = hit-call score of the fitted dose curve at least 0.9, where 1 is the maximum; inactive = score below 0.9); settings: HepG2 Attagene CIS-FACTORIAL Myb reporter transcription; actives raise or lower the signal
Sequence of Transcriptional activator Myb (Homo sapiens) (P10242 whole entry, looked up): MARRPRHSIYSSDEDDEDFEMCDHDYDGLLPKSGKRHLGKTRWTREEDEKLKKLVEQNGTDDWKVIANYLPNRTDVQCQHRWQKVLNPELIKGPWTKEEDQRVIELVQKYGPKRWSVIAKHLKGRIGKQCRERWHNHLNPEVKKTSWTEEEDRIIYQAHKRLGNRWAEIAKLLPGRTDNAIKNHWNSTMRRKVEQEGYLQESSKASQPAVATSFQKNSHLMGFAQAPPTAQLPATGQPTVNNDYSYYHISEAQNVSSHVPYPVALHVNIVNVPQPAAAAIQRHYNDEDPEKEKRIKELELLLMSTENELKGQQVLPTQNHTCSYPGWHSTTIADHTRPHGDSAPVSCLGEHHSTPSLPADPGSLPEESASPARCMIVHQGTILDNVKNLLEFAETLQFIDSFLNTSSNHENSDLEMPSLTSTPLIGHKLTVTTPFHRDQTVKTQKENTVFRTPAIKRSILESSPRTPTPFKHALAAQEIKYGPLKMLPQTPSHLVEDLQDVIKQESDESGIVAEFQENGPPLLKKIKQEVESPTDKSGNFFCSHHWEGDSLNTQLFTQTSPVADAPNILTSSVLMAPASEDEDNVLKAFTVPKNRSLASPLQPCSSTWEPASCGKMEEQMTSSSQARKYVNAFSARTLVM
Summary of the method: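 HepG2 cells were transiently transfected with cis-regulated multiple reporter transcription units reflecting endogenous Myb activity, then exposed to compound for 24 hours. Reporter mRNA was measured by RT-PCR with capillary electrophoresis; bidirectional fitting versus DMSO baseline.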

[7] = target: Nuclear respiratory factor 1 (Homo sapiens) (UniProt Q16656); test: ATG_NRF1_CIS: Attagene CIS-FACTORIAL HepG2 Assay for human Nuclear Respiratory Factor 1 (NRF1) Orphan Gene (AID 2282987; active = hit-call score of the fitted dose curve at least 0.9, where 1 is the maximum; inactive = score below 0.9); settings: HepG2 NRF1 cis-element reporter, Attagene multiplex; actives raise or lower the signal
Sequence of Nuclear respiratory factor 1 (Homo sapiens) (Q16656 whole entry, looked up): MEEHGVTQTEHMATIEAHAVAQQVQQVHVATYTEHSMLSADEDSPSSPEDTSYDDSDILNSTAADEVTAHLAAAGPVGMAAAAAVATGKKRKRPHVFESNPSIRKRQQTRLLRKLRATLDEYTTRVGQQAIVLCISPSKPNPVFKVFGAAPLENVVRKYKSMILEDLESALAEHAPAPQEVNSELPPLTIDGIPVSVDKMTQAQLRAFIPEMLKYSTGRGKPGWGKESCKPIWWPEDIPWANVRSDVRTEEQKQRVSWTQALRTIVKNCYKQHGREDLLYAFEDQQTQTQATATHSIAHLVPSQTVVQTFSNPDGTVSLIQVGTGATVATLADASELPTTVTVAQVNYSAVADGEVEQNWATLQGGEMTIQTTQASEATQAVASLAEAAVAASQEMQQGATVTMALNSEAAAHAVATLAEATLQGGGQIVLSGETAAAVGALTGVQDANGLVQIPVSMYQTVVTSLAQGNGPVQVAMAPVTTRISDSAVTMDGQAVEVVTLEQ
Summary of the method: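 HepG2 cells transiently transfected with multiple reporter transcription units under cis-regulatory promoter control, so endogenous transcription-factor activity is read. After 24 h compound exposure, reporter mRNA quantified by RT-PCR, fluorescent labelling, HpaI digestion and capillary electrophoresis; bidirectional fitting versus DMSO.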

[8] = ATG_VDRE_CIS: Attagene CIS-FACTORIAL HepG2 Assay for human Vitamin D Receptor Element (VDRE) (AID 2282968; active = hit-call score of the fitted dose curve at least 0.9, where 1 is the maximum; inactive = score below 0.9); settings: HepG2 VDRE cis-reporter transcription, actives raise or lower the signal
Summary of the method: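 Compounds were applied for 24 h to HepG2 cells transfected with promoter-regulated reporter units. Total RNA was reverse-transcribed, and reporter amplicons were fluorescently labelled and sized by capillary electrophoresis.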

[9] = ATG_M_19_TRANS: Attagene TRANS-FACTORIAL HepG2 Assay for M19 Transcription Factor (Internal Marker) (AID 2282974); settings: HepG2 Attagene TRANS-FACTORIAL M19 internal marker reporter
Summary of the method: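 HepG2 cells transiently transfected with multiple GAL4-UAS reporter transcription units were exposed to chemicals for 24 h. Reporter mRNA was read by RT-PCR, 6-FAM primer extension, HpaI digestion and capillary electrophoresis; gain of signal fitted relative to DMSO.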

[10] = ATG_GAL4_TRANS: Attagene TRANS-FACTORIAL HepG2 Assay for GAL4 (Internal Marker) (AID 2282976); settings: HepG2 Attagene TRANS GAL4 internal marker reporter
Summary of the method: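 RT-PCR/capillary electrophoresis readout of reporter mRNA. HepG2, transient MRTU transfection (GAL4-UAS reporters), 24 h compound exposure. Background-control endpoint, positive direction vs DMSO baseline.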

[11] = target: Bile acid receptor (Homo sapiens) (UniProt Q96RI1); test: ATG_FXR_TRANS: Attagene TRANS-FACTORIAL HepG2 Assay for Farnesoid X Receptor (FXR) (AID 2282979); settings: HepG2 Attagene TRANS FXR-GAL4 reporter transcription;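 note: hits raise reporter mRNA above DMSO so AC50 marks FXR activation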
Sequence of Bile acid receptor (Homo sapiens) (Q96RI1 whole entry, looked up, the tested form may be a part): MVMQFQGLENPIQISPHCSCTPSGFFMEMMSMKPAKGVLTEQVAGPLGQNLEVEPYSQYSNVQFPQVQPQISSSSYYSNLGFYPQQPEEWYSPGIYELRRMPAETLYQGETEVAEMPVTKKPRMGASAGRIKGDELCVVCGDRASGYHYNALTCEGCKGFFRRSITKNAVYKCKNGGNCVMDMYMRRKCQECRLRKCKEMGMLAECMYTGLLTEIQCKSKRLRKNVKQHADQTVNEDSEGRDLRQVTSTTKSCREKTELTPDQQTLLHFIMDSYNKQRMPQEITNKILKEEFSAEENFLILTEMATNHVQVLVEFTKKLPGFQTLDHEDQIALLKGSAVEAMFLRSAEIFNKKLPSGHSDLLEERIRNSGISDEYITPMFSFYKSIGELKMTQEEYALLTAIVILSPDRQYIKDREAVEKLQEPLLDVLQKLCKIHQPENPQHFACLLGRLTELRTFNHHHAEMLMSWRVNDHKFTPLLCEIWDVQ
Summary of the method: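 Read-out: fluorescent reporter transcripts quantified by capillary electrophoresis after RT-PCR of total RNA. Source cells were HepG2 transiently carrying chimeric NR-GAL4 plus GAL4-UAS reporter units, dosed 24 h. Activity fitted upward relative to DMSO baseline.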

[12] = ATG_M_32_TRANS: Attagene TRANS-FACTORIAL HepG2 Assay for M32 Transcription Factor (Internal Marker) (AID 2282984); settings: HepG2 Attagene TRANS M32 internal marker reporter;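 note: transcript level of a background control reporter unit measured by RT-PCR and capillary electrophoresis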
Summary of the method: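 Internal-marker readout from a multiplexed transcription reporter panel. HepG2 cells were transfected with GAL4-UAS reporter units, treated 24 hours, and reporter transcript levels determined by fluorescence after RT-PCR and capillary separation.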

[13] = target: Nuclear receptor subfamily 1 group I member 3 (Homo sapiens) (UniProt Q14994); test: ATG_CAR_TRANS: Attagene TRANS-FACTORIAL HepG2 Assay for human Constitutive Androstane Receptor (CAR) (AID 2282969); settings: HepG2 Attagene TRANS-FACTORIAL CAR reporter;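 note: activators raise reporter mRNA above DMSO so AC50 marks induction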
Sequence of Nuclear receptor subfamily 1 group I member 3 (Homo sapiens) (Q14994 whole entry, looked up, the tested form may be a part): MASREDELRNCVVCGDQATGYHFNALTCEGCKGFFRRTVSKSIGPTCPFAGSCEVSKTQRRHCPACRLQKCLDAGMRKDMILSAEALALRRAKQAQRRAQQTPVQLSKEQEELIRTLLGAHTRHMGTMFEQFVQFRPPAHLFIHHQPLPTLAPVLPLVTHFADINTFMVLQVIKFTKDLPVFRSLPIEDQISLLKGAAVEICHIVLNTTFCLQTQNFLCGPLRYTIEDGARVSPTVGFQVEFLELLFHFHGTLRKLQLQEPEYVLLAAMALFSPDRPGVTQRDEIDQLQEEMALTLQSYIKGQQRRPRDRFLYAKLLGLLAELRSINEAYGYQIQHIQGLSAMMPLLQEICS
Summary of the method: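 Transiently transfected HepG2, multiplex TRANS reporters (CAR-Gal4 chimera driving GAL4-UAS reporter). 24 h dosing. Readout: reporter transcript by RT-PCR + capillary electrophoresis, fluorescence intensity; positive direction vs DMSO.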

[14] = target: Estrogen receptor (Homo sapiens) (UniProt P03372); test: ATG_ERa_TRANS: Attagene TRANS-FACTORIAL HepG2 Assay for human Estrogen Receptor alpha (ERa) (AID 2282970); settings: HepG2 Attagene TRANS ERa GAL4 reporter, mRNA
Summary of the method: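 Reporter mRNA induction after 24 hours, detected by fluorescent RT-PCR and capillary electrophoresis, gives the read-out. Cells are HepG2 transiently transfected with GAL4-UAS reporter transcription units responding to chimeric NR-Gal4. Activity is taken as gain of signal over DMSO baseline.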

[15] = target: Glucocorticoid receptor (Homo sapiens) (UniProt P04150); test: ATG_GR_TRANS: Attagene TRANS-FACTORIAL HepG2 Assay for human Glucocorticoid Receptor (GR) (AID 2282978); settings: HepG2 Attagene TRANS GR reporter, mRNA transcription;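 note: activators score as hits since higher reporter transcript over DMSO is fitted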
Summary of the method: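 HepG2 cells transiently transfected with multiplexed reporter units in which chimeric NR-GAL4 proteins drive GAL4-UAS reporters; 24 h compound exposure. Reporter mRNA measured by RT-PCR, 6-FAM labelling, HpaI digestion and capillary electrophoresis; gain-of-signal fitted versus DMSO.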

[16] = target: Hepatocyte nuclear factor 4-alpha (Homo sapiens) (UniProt P41235); test: ATG_HNF4a_TRANS: Attagene TRANS-FACTORIAL HepG2 Assay for human Hepatocyte Nuclear Factor 4 alpha (HNF4a) (AID 2282982); settings: HepG2 HNF4a transactivation reporter, mRNA readout
Sequence of Hepatocyte nuclear factor 4-alpha (Homo sapiens) (P41235 whole entry, looked up, the tested form may be a part): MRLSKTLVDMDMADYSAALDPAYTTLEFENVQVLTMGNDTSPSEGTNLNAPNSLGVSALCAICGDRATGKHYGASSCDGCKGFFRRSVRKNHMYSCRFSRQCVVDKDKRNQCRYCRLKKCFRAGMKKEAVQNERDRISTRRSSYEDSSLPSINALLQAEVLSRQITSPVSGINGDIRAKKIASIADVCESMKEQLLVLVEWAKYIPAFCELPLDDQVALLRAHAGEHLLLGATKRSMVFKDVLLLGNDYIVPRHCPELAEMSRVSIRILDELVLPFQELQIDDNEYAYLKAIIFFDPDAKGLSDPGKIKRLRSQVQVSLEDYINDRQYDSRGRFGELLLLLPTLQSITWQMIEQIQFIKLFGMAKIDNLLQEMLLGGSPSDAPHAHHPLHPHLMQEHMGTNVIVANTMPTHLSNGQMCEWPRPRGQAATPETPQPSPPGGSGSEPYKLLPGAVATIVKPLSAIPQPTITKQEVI
Summary of the method: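 Endpoint reflects transcriptional activation of a GAL4-UAS reporter by an HNF4a-GAL4 chimera in transfected HepG2 cells, 24 h post-dosing. Fluorescence from RT-PCR products separated by capillary electrophoresis; DMSO baseline.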

[17] = target: Estrogen-related receptor gamma (Homo sapiens) (UniProt P62508); test: ATG_ERRg_TRANS: Attagene TRANS-FACTORIAL HepG2 Assay for human Estrogen-Related Receptor gamma (ERRg) (AID 2282977); settings: HepG2 Attagene TRANS reporter, ERRg transactivation;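 note: hits increase reporter signal over DMSO so potencies reflect activators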
Sequence of Estrogen-related receptor gamma (Homo sapiens) (P62508 whole entry, looked up, the tested form may be a part): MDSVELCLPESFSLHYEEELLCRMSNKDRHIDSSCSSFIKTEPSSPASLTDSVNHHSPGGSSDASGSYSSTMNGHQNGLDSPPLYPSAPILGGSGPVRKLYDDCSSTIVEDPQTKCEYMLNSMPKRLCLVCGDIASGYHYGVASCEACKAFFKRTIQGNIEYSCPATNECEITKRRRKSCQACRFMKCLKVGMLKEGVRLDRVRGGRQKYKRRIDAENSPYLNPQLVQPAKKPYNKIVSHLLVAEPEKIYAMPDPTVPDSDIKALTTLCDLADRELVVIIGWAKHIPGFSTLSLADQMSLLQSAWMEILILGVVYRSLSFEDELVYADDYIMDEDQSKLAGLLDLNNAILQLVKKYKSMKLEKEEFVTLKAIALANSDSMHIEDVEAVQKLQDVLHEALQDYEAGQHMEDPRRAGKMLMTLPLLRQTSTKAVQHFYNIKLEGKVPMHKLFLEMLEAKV
Summary of the method: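 Induction of reporter transcripts through a chimeric NR-Gal4 protein is quantified in transfected human HepG2 liver cells after 24 h chemical exposure, using RT-PCR with capillary electrophoresis detection and DMSO as baseline.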

[18] = target: Oxysterols receptor LXR-alpha (Homo sapiens) (UniProt Q13133); test: ATG_LXRa_TRANS: Attagene TRANS-FACTORIAL HepG2 Assay for human Liver X Receptor alpha (LXRa) (AID 2282980); settings: HepG2 Attagene TRANS reporter, LXRa transactivation
Sequence of Oxysterols receptor LXR-alpha (Homo sapiens) (Q13133 whole entry, looked up, the tested form may be a part): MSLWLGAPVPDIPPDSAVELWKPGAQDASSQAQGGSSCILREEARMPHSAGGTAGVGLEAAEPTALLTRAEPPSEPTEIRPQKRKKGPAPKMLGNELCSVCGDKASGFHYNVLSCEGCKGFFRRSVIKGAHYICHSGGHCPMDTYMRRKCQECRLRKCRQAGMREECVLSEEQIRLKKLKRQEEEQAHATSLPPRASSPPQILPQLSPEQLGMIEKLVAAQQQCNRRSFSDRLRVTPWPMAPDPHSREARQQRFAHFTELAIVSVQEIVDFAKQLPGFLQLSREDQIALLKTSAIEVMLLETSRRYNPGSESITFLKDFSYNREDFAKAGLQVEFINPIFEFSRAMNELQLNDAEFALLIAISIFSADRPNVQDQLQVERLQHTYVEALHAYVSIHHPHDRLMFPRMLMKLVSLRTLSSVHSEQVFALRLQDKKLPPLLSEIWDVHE
Summary of the method: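 Read-out: reporter transcript levels by RT-PCR plus capillary electrophoresis, fluorescence intensity. Transiently transfected HepG2, exogenous NR-GAL4 chimera, GAL4-UAS reporters; 24 h compound exposure. Activity = increase over DMSO negative control.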

[19] = target: Steroid hormone receptor ERR1 (Homo sapiens) (UniProt P11474); test: ATG_ERRa_TRANS: Attagene TRANS-FACTORIAL HepG2 Assay for human Estrogen-Related Receptor alpha (ERRa) (AID 2282971); settings: HepG2 Attagene TRANS reporter, ERRa transactivation
Summary of the method: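 Transfected HepG2, 24 h dosing, ERRa-Gal4 chimera driving GAL4-UAS reporter. Readout: reporter mRNA via RT-PCR plus capillary electrophoresis (fluorescence). Positive direction vs DMSO control.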

Measured: AC50

COc1ccc(NC(C)=O)cc1N
inactive: [1] | [2] | [3] | [4] | [5] | [6] | [7]

FC(F)=C(F)OC(F)(F)C(F)(F)C(F)(F)F
inactive: [1] | [8] | [2] | [9] | [10] | [3] | [5] | [6] | [7]

COCC(C)N (stereo unspecified)
inactive: [1] | [8] | [2] | [9] | [11] | [4] | [12] | [5] | [6] | [7]

O=C1CCCCCCCCCCC(=O)OCCO1
not listed: [3] | [5] | [11] | [12] | [16] | [17] | [18] | [19]
inactive: all other assays above

CCCCCCCC(C)=O
inactive: [1] | [8] | [2] | [9] | [10] | [16] | [4] | [12] | [6] | [7]

CCCCC(CC)COCC1CO1 (stereo unspecified)
not listed: [3] | [5] | [9] | [11] | [13] | [18] | [19]
inactive: all other assays above

c1cc(N(CC2CO2)CC2CO2)ccc1OCC1CO1 (stereo unspecified)
active: [8] 36.8 µM | [2] 12.9 µM
not listed: [5] | [10] | [12] | [14] | [15] | [19]
inactive: all other assays above

Cc1cc(C)c(C)c(C)c1
not listed: [11] | [14] | [15] | [18]
inactive: all other assays above

O=CC1CC1
inactive: [1] | [8] | [2] | [9] | [10] | [18] | [12] | [6] | [7]
